“And” between values parts separate entries of the source, which are not always exact repeats. Equal entries are not always repeated. Results filed as inconclusive are left out. For some assays here: Measured potencies and affinities stand elsewhere. The source made the active and inactive calls.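 How the source made its calls, unless noted: active means at least 20% inhibition of 6-phosphogluconate dehydrogenase activity; inactive means the rest.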
Tests used:
[1] = molecular target: 6-phosphogluconate dehydrogenase, decarboxylating (Homo sapiens) (UniProt P52209); experiment: 6PGD enzyme inhibitors, primary screen, biochemical, human, recombinant enzyme, NADPH absorbance (AID 1159550); conditions: recombinant 6PGD, NADPH absorbance 341 nm; at 10 µM; stronger effect = higher value
[2] = polyglutamine-triggered caspase-3 activation inhibitors, cell-based (AID 1583); conditions: polyglutamine-induced caspase-3 activation, cell assay; stronger effect = higher value;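 tested at 10 µM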
[3] = suppressors of polyQ aggregation in yeast, 75Q-TubU reporter (AID 1593); conditions: Yeast 75Q polyglutamine aggregation reporter
[4] = rescue of polyQ-huntingtin neuronal dysfunction in worms, whole organism, C. elegans mechanosensory neurons, N-terminal huntingtin (AID 1599); conditions: touch response, stronger effect = higher value
[5] = inhibitors of mitochondrial cytochrome c release, biochemical, purified mitochondria (AID 1603); conditions: stronger effect = lower value;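 further: mouse liver mitochondria challenged with calcium chloride; signal normalized to the plate average as 100%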
[6] = inhibitors of polyQ protein aggregation (AID 1604); conditions: polyglutamine-induced protein aggregation inhibition assay; stronger effect = higher value; tested at 2.5 µM
[7] = enhancers of glutamate uptake in motor neurons, MN-1 cell line (AID 1612); conditions: MN-1 motor neuron cells, stronger effect = higher value;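 further: tested at 1 µM final; 0% = mean of DMSO vehicle wells on each plate; positive means more glutamate uptake than control and negative means less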
[8] = reducers of polyQ inclusions in PC12 cells, cell-based, NGF-treated PC12, GFPQ80 (AID 1614); conditions: PC12 NGF-treated GFP-polyQ80 inclusion reduction;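 further: lower means fewer inclusions and 0 means no inclusions at all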
[9] = suppressors of polyglutamine aggregation in yeast, 75Q-TubH (AID 1616); conditions: S. cerevisiae 75Q-TubH polyglutamine aggregation suppression; stronger effect = higher value
[10] = liver-stage malaria parasite growth inhibition, primary screen, cell-based, HepG2, luciferase luminescence, HepG2 viability (AID 624349; in the data active means parasite load remaining mostly below about 12%, no sharp cut-off; inactive means mostly above about 10%;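 further: 100% = mean of DMSO negative control wells on the same plate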); conditions: P. berghei liver stage in HepG2, luciferase luminescence, concentration not given here; parasite load remaining: stronger effect = lower value; viability: measured here: HepG2 viability without parasites
[11] = differential killing of epithelial or mesenchymal cells, primary screen, imaging, PC-3E GFP, TEM4-18 mCherry, co-culture (AID 1345086;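 active means compounds killing one labelled cell type while sparing the other, by normalised counts and ratio limits, not self-fluorescent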;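 on all read-outs here: cells exposed to compound for 72 h before imaging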;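 on red/green cell ratio (normalised): normalised mesenchymal count divided by normalised epithelial count so high means epithelial killing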); conditions: imaging cell counts, at 1 µM; for red/green cell ratio (normalised): actives lie on both sides
[12] = tested on: Aerobactin synthetase IucA (Klebsiella pneumoniae hvKP1); experiment: Biochemical IucA enzyme inhibition primary screen of the Spectrum library (AID 1346200; call rule not given here;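 further: 100% = wells without compound and 0% = wells lacking enzyme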); conditions: malachite green pyrophosphate, A620, at 8 µM, stronger effect = lower value
[13] = molecular target: Mitogen-activated protein kinase 7 (Homo sapiens) (UniProt Q13164); experiment: ERK5 transactivation activators in reporter cells, primary screen, cell-based, HTS (AID 1508626;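 active means luciferase signal above three times the same-plate solvent-only control wells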;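 further: luciferase driven by Gal4-ERK5 fusion binding five Gal4 sites before minimal TATA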); conditions: HeLa Gal4-ERK5 transactivation, 18 h, at 5 µM, stronger effect = higher value
[14] = tested on: Aerobactin synthetase IucA (Klebsiella pneumoniae, hypervirulent); experiment: IucA enzyme inhibition, biochemical, LOPAC library, absorbance readout (AID 1346212; call rule not given here;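 further: 100% = no compound wells and 0% = no enzyme wells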); conditions: IucA enzyme assay, absorbance (OD) readout; stronger effect = lower value; concentration not given here
[15] = sensitizers of A549 cells to miR-34 induction, primary screen, imaging, A549 dox-inducible miR-34, nuclei and caspase counts (AID 1347080;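 active means compounds whose cell count with miR-34 switched on is under 0.7 times the count with it off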); conditions: A549 miR-34 inducible, Hoechst nuclei count, 48 h
[16] = viability rescue of complex I mutant cybrids, primary screen, cell-based, galactose medium, ATP luminescence (AID 1645843;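 active means z-score of at least 1.8 in each of two replicates, scored against plate mean and spread of sample wells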;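 further: positive z means more ATP and so rescue of galactose-driven cybrid death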); conditions: complex I mutant cybrid cells, 72 h, stronger effect = higher value
[17] = molecular target: ATP-dependent translocase ABCB1 (Homo sapiens) (UniProt P08183); experiment: MDR1 (ABCB1) efflux transporter inhibition, cell-based (AID 377; in the data active means fluorescence slope change above about 50%); conditions: MDR1-expressing cells, fluorescent substrate accumulation slope; stronger effect = higher value; concentration not given here
[18] = hESC survival regulators, cell-based (AID 493140; call rule not given here;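 further: cells exposed to compounds for four days before counting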); conditions: human embryonic stem cell survival screen; stronger effect = higher value
[19] = survival rescue of mitochondrial mutant cells in low glucose, primary screen, MELAS cybrids, Rieske KO mouse fibroblasts, CellTiter-Glo (AID 1508586;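 active means mean z-score across replicates of 1.96 or higher in either the MELAS or the Rieske mutant cell line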;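 further: z relative to plate mean and SD of compound and empty wells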)
[20] = molecular target: NAD(+) hydrolase SARM1 (Homo sapiens) (UniProt Q6SZW1); experiment: SARM1 TIR NADase inhibitors, cell lysate, NAD-Glo luminescence (AID 1508614;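 active means compound whose remaining NAD level is above about 45 nM, limit read from the data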); conditions: SAM-TIR HEK293T lysate NADase, at 1 µM, stronger effect = higher value
[21] = measured here: epithelial PC-3E GFP cell survival
[22] = measured here: mesenchymal TEM4-18 mCherry cell survival
[23] = measured here: relative caspase fold change +Dox/-Dox
[24] = measured here: total cells with miR-34 induction, stronger effect = lower value
[25] = measured here: total cells without miR-34 induction
[26] = MELAS cybrid survival, CellTiter-Glo 48 h, stronger effect = higher value
[27] = Rieske KO mouse fibroblast survival, CellTiter-Glo 72 h

Sequence of 6-phosphogluconate dehydrogenase, decarboxylating (Homo sapiens) (P52209 whole entry, looked up): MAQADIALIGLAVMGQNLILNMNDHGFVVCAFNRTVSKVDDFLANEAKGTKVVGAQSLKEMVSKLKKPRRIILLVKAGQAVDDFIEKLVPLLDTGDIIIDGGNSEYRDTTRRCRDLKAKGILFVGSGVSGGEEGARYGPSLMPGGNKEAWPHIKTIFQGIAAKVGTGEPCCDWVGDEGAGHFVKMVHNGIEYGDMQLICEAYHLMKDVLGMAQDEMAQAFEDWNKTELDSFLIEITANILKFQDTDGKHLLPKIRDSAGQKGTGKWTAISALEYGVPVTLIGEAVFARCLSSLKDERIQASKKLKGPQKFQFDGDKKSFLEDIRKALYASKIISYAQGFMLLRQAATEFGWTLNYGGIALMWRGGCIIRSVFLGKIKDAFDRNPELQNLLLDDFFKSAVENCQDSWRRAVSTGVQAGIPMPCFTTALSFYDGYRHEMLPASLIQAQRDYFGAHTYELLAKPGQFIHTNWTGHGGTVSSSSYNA
Sequence of NAD(+) hydrolase SARM1 (Homo sapiens) (Q6SZW1 whole entry, looked up): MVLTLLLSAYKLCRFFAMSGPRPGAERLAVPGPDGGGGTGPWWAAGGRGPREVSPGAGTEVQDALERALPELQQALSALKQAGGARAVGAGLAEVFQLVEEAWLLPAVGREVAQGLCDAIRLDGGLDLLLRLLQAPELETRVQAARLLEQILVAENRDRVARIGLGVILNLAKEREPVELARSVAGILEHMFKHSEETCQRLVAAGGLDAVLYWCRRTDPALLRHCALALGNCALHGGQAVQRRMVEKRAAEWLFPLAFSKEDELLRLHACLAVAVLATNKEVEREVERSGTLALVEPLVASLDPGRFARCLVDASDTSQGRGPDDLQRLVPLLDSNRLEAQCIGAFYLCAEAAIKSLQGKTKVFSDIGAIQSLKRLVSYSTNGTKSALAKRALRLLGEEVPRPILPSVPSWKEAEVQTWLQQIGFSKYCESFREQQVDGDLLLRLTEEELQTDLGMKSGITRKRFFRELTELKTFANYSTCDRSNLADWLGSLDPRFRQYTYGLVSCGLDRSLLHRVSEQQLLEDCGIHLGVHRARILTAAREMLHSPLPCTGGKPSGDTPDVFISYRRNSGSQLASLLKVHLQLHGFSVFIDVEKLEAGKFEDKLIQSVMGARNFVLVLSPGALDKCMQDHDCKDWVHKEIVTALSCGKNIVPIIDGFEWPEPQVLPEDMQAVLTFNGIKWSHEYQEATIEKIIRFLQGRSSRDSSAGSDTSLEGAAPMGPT
Sequence of Mitogen-activated protein kinase 7 (Homo sapiens) (Q13164 whole entry, looked up, the tested form may be a part): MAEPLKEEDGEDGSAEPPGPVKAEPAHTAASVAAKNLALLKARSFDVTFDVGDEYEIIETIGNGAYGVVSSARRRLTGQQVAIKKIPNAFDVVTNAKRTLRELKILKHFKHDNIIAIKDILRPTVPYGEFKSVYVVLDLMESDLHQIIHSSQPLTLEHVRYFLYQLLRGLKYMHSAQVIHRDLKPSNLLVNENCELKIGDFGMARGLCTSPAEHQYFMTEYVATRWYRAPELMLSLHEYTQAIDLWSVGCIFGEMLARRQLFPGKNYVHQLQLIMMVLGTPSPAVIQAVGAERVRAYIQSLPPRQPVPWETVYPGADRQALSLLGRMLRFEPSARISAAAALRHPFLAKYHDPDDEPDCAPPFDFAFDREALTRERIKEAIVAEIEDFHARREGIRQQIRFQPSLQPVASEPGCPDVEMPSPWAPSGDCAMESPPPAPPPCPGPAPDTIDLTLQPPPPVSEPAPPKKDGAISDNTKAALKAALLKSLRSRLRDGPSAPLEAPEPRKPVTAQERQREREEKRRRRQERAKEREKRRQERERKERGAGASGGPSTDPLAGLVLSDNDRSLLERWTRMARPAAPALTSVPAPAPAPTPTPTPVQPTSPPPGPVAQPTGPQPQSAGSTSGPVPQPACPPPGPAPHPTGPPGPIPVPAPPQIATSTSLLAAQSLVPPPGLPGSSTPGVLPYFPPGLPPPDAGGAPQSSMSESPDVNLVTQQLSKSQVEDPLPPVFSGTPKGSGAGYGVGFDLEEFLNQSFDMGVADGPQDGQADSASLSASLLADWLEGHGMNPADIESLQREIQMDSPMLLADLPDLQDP
Sequence of ATP-dependent translocase ABCB1 (Homo sapiens) (P08183 whole entry, looked up): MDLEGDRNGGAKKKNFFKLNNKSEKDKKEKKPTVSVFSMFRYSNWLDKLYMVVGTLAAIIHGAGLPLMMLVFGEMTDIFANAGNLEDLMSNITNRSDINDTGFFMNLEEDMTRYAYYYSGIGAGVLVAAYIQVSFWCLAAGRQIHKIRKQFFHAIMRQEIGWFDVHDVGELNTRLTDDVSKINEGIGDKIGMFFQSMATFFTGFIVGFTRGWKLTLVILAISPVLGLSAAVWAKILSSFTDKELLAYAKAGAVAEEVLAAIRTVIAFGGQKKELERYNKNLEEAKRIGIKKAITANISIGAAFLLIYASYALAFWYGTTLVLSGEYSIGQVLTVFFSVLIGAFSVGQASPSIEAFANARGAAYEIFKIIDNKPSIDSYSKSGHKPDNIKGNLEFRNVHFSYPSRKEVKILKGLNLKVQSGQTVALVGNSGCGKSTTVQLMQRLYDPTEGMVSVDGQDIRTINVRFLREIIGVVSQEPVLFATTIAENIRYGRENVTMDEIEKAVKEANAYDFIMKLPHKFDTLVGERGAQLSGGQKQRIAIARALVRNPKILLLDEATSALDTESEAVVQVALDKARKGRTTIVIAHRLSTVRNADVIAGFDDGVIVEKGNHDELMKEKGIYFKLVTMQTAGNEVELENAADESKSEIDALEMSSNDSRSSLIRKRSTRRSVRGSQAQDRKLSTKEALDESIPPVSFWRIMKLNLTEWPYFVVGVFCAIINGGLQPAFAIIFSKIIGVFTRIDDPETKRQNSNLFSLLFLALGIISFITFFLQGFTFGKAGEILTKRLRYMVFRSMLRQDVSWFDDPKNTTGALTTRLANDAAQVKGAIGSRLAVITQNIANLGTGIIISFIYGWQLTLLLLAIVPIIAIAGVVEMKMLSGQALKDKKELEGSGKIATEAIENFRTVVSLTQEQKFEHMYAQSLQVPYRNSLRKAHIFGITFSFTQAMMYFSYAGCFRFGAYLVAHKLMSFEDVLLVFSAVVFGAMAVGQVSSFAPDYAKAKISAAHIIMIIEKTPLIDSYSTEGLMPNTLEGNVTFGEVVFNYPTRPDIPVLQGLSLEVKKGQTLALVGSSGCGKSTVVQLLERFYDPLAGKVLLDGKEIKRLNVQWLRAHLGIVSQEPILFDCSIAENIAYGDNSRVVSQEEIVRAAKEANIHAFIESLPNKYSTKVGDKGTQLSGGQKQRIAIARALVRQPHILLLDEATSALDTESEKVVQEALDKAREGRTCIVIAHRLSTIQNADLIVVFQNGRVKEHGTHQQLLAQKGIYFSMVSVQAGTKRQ

CCS(=O)CCSP(=O)(OC)OC (stereo unspecified)
inhibition [1]: 1.58% (inactive)

O=c1ccc2cc(O[C@@H]3O[C@H](CO)[C@@H](O)[C@H](O)[C@H]3O)c(O)cc2o1
inhibition [2]: -24.4%
score [3]: 1.12
rescue above control [4]: -7.81
cytochrome c release ratio [5]: 0.85
inhibition of aggregation [6]: 54.9%
glutamate uptake change [7]: 18.9%
inclusion score [8]: 2
aggregation suppression score [9]: 1
parasite load remaining [10]: 71.6% (inactive)
viability [10]: 71.7%
inhibition [1]: -2.58% (inactive)
red/green cell ratio (normalised) [11]: 1.25 (inactive)
red/green cell ratio (normalised) ([11]; counts scaled to control wells, 1 = unselective): 0.97 (inactive)
normalised cell number [11, 21]: 0.87 and 1.04
normalised cell number [11, 22]: 1.09 and 1
activity remaining [12]: 95.9% (inactive)
luciferase signal [13]: 92 AU (inactive)

COc1ccc2[nH]cc(CCN)c2c1
parasite load remaining [10]: 58.9% (inactive)
viability [10]: 68.9%
inhibition [1]: 0.367% (inactive)
red/green cell ratio (normalised) [11]: 0.84 (inactive)
normalised cell number [11, 21]: 1.18
normalised cell number [11, 22]: 0.99
activity remaining [12]: 83.6% (inactive)
remaining activity [14]: 109% (inactive)
fold change ([15]; stronger effect = lower value): 1.03 (inactive) and 0.901 (inactive)
fold change [15, 23]: 1.64 and 1.2
cell count [15, 24]: 10600 and 8900
cell count [15, 25]: 10300 and 9880
z-score [16]: 0.225 (inactive) and 0.515 (inactive)

O=c1c2ccccc2[se]n1-c1ccccc1
fluorescence slope change [17]: -12.9% (inactive)
inhibition [2]: 12.1%
score [3]: 0.32
cytochrome c release ratio [5]: 1.88
inhibition of aggregation [6]: 72.2%
glutamate uptake change [7]: 26.2%
aggregation suppression score [9]: 0.00636
survival [18]: 0.417 (inactive)
parasite load remaining [10]: 54.1% (inactive) and 46.2% (inactive)
viability [10]: 93.6% and 69.7%
inhibition [1]: 51.1% (active)
red/green cell ratio (normalised) [11]: 0.87 (inactive)
normalised cell number [11, 21]: 1.06
normalised cell number [11, 22]: 0.92
activity remaining [12]: -2.27% (active)
remaining activity [14]: -5.47% (active)
z-score [19, 26]: -1.8
z-score [19, 27]: 2.16
remaining NAD [20]: 10 nM (inactive)
z-score [16]: -1.44 (inactive)

Clc1ccc(COC(Cn2ccnc2)c2ccc(Cl)cc2Cl)c(Cl)c1 (stereo unspecified)
inhibition [2]: 16.3%
score [3]: -0.06
rescue above control [4]: 0
cytochrome c release ratio [5]: 0.32
inhibition of aggregation [6]: 80.3%
glutamate uptake change [7]: 5.65%
aggregation suppression score [9]: 0.00246
inhibition [1]: -24.1% (inactive)
red/green cell ratio (normalised) [11]: 1.04 (inactive)
normalised cell number [11, 21]: 0.94
normalised cell number [11, 22]: 0.97
activity remaining [12]: 98.2% (inactive)
remaining NAD [20]: 10 nM (inactive)
luciferase signal [13]: 48 AU (inactive)
z-score [16]: -1.52 (inactive) and -2.01 (inactive)

O=C1CC[C@@]2(O)[C@H]3Cc4ccc(O)c5c4[C@@]2(CCN3CC2CC2)[C@H]1O5
fluorescence slope change [17]: 79.9% (active)
survival [18]: 16.1 (inactive)
inhibition [1]: 9.6% (inactive)
remaining activity [14]: 118% (inactive)
fold change ([15]; stronger effect = lower value): 0.971 (inactive) and 0.94 (inactive) and 0.843 (inactive)
fold change [15, 23]: 1.34 and 1.14 and 0.908
cell count [15, 24]: 11000 and 9230 and 9370
cell count [15, 25]: 11300 and 9820 and 11100
z-score [19, 26]: 0.477 (inactive) and 0.601 (inactive)
z-score [19, 27]: 0.069 and -0.0949
remaining NAD [20]: 10 nM (inactive)
luciferase signal [13]: 48 AU (inactive)
z-score [16]: 0.66 (inactive) and 0.275 (inactive)

C[C@@H]1CC[C@@]2(OC1)O[C@H]1[C@@H](O)[C@H]3[C@@H]4CC[C@H]5C[C@@H](O[C@@H]6O[C@H](CO)[C@H](O[C@@H]7O[C@H](CO)C(O)[C@H](O[C@@H]8OC[C@@H](O)[C@H](O)[C@H]8O)[C@H]7O[C@@H]7O[C@H](CO)[C@H](O)[C@H](O[C@@H]8O[C@H](CO)[C@@H](O)[C@H](O)[C@H]8O)[C@H]7O)[C@H](O)[C@H]6O)[C@H](O)C[C@]5(C)[C@H]4CC[C@]3(C)[C@H]1[C@@H]2C (stereo partly specified)
inhibition [1]: -7.91% (inactive)

CC[C@@]1(O)C(=O)OCc2c1cc1n(c2=O)Cc2cc3ccccc3nc2-1
fluorescence slope change [17]: 24.5% (inactive)
inhibition [2]: -22.8%
score [3]: 1.92
rescue above control [4]: 0
cytochrome c release ratio [5]: 0.94
inhibition of aggregation [6]: -7.84%
glutamate uptake change [7]: -25.7%
aggregation suppression score [9]: 1.49
survival [18]: 0.833 (inactive)
inhibition [1]: 3.3% (inactive)
red/green cell ratio (normalised) [11]: 1.07 (inactive)
normalised cell number [11, 21]: 0.28
normalised cell number [11, 22]: 0.3
activity remaining [12]: 107% (inactive)
remaining activity [14]: 90% (inactive)
z-score [19, 26]: -0.725 (inactive) and -0.263 (inactive) and -1.18 (inactive)
z-score [19, 27]: 0.467 and -0.232 and -0.237
luciferase signal [13]: 28 AU (inactive)
z-score [16]: -0.96 (inactive) and -0.91 (inactive) and -2.17 (inactive)

CC1CC(O)C2(O)C13CC(=O)OCC2(C)C(C)(O)C(=O)C3 (stereo unspecified)
inhibition [1]: 17.6% (inactive)

COc1ccc(C[C@H]2NC[C@H](O)[C@H]2OC(C)=O)cc1
inhibition [2]: 72.2%
score [3]: 0.1
rescue above control [4]: 20.1
cytochrome c release ratio [5]: 0.83
inhibition of aggregation [6]: 100%
glutamate uptake change [7]: -57.2%
aggregation suppression score [9]: 0.0246
parasite load remaining [10]: -43.5% (inactive) and -0.655% (inactive)
viability [10]: 60.3% and 76.2%
inhibition [1]: -19.6% (inactive)
red/green cell ratio (normalised) [11]: 0.63 (inactive)
normalised cell number [11, 21]: 0.16
normalised cell number [11, 22]: 0.1
activity remaining [12]: 92.2% (inactive)
fold change ([15]; stronger effect = lower value): 0.919 (inactive) and 1.04 (inactive)
fold change [15, 23]: 1.66
cell count [15, 24]: 1170 and 1230
cell count [15, 25]: 1270 and 1190
luciferase signal [13]: 16 AU (inactive)
z-score [16]: -0.88 (inactive)

CC[C@@H](C)C(=O)O[C@H]1[C@H](O)[C@H]2[C@@H](CN3C[C@@H](C)CC[C@H]3[C@@]2(C)O)[C@@H]2C[C@]34O[C@]5(O)[C@@H](OC(=O)[C@@](C)(O)[C@@H](C)O)CC[C@@]3(C)[C@@H]5[C@@H](OC(C)=O)[C@@H](OC(C)=O)[C@H]4[C@@]21O
inhibition [1]: 7.64% (inactive)

COc1cc2c3cc1Oc1cc(ccc1O)C[C@@H]1c4c(cc(OC)c(O)c4Oc4ccc(cc4)C[C@H]3N(C)CC2)CCN1C
inhibition [1]: -17.6% (inactive)

CCC1C2CC3C4N(C)c5ccccc5C45CC(C2C5O)N3C1O (stereo unspecified)
inhibition [1]: 6.73% (inactive)

CC(=O)OC1CC(OC2C(O)CC(OC3C(O)CC(OC4CCC5(C)C(CCC6C5CC(O)C5(C)C(C7=CC(=O)OC7)CCC65O)C4)OC3C)OC2C)OC(C)C1OC1OC(CO)C(O)C(O)C1O (stereo unspecified)
inhibition [1]: 7.01% (inactive)

CC(=O)O[C@@H]1[C@H]2CC[C@H]3[C@@](C)(O)[C@@H]4C[C@H](O)C(C)(C)[C@@]4(O)[C@H](O)C[C@@]13C[C@@]2(C)O
inhibition [1]: 8.37% (inactive)

CN1[C@@H]2C[C@@H]3C[C@H]1[C@H](O)[C@H]2O3
inhibition [1]: -5.75% (inactive)

c1ccc2c(c1)cc1ccc3cccc4ccc2c1c34
inhibition [1]: 5.92% (inactive)
red/green cell ratio (normalised) [11]: 0.86 (inactive)
normalised cell number [11, 21]: 1.22
normalised cell number [11, 22]: 1.05

C=C[C@H]1CN2CC[C@H]1C[C@@H]2[C@@H](O)c1ccnc2ccccc12
parasite load remaining [10]: 63% (inactive)
viability [10]: 116%
inhibition [1]: -5.19% (inactive)
fold change ([15]; stronger effect = lower value, cell number ratio, induced over uninduced): 0.868 (inactive)
fold change [15, 23]: 1.48
cell count [15, 24]: 8930
cell count [15, 25]: 10300
remaining NAD [20]: 10 nM (inactive)
luciferase signal [13]: 40 AU (inactive)

CCc1cccc(C)c1N(C(=O)CCl)C(C)COC (stereo unspecified)
inhibition [1]: 3.27% (inactive)

CC[C@@H](CO)NC(=O)[C@@H]1C=C2c3cccc4[nH]cc(c34)C[C@H]2N(C)C1
inhibition [2]: 8.64%
score [3]: 1.38
rescue above control [4]: 4.84
cytochrome c release ratio [5]: 0.5
inhibition of aggregation [6]: 24.4%
glutamate uptake change [7]: 12.4%
inclusion score [8]: 2
aggregation suppression score [9]: 1.32
parasite load remaining [10]: 65.8% (inactive) and 65.3% (inactive) and 59.9% (inactive)
viability [10]: 103% and 77.1% and 98.3%
inhibition [1]: 10.6% (inactive)
red/green cell ratio (normalised) [11]: 0.98 (inactive)
normalised cell number [11, 21]: 0.88
normalised cell number [11, 22]: 0.87
activity remaining [12]: 97% (inactive)
remaining activity [14]: 107% (inactive)
z-score [19, 26]: 0.332 (inactive)
z-score [19, 27]: 0.352
remaining NAD [20]: 10 nM (inactive)
luciferase signal [13]: 60 AU (inactive)
z-score [16]: 0.87 (inactive) and -0.035 (inactive)
